PubChem BioAssay (NCATS)
“And” between values parts separate entries of the source, which are not always exact repeats. Equal entries are not always repeated. Records with an inconclusive call do not appear. The source made the active and inactive calls. The call rests on the fitted dose curve; in most records, active means well fitted curve in either direction with a large enough effect (not every such curve was filed as active); inconclusive means small, poorly fitted or top-dose-only effect, or another doubt; inactive means flat fitted curve, though single readings scatter.

Assay: Stat Signaling Pathway (AID 446);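 further: ME-180 cervical cancer cells given 40 pM IL-6 alongside compound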
Settings: ME-180 SIE beta-lactamase reporter, IL-6 stimulated, 5 h; at 7.69 µM (top of the series) unless noted
Method: NCGC Assay Overview: The IL-6/STAT signaling pathway was assayed in ME-180 cervical carcinoma cells by a beta-lactamase reporter gene controlled by a STAT Inducible Element (SIE). This reporter is induced by IL-6 at 40 pM AC50 and inhibited by the pan JAK inhibitor, 2-(1,1-Dimethylethyl)-9-fluoro-3,6-dihydro-7H-benz[h]-imidaz[4,5-f]isoquinolin-7-one, at approximately 10 nM AC50. Plated cells were incubated overnight and on the following day, stimulated with 40 pM IL-6 for 5 hrs. The assay was screened at the AC50 of IL-6 activation to identify both inhibitors and activators of IL-6/STAT signaling.
NCGC Assay Protocol Summary: Cells were trypsinized, washed in assay medium (AM, OPTI MEM with 0.5% fetal bovine serum, 0.1 mM nonessential amino acids, 1 mM sodium pyruvate, 10mM HEPES pH 7.3, 100U/ml penicillin, and 100 ug/ml streptomycin) and suspended at 6 x 10e5/ml in AM. Approximately […] cells in 5 uL/well was dispensed into 1536 well plates and the cells were incubated overnight at 37 C. 23 nL of compound were delivered by a pin tool and 1 uL of IL-6 (40 pM final concentration in AM) was added. After centrifugation at 1000 rpm for less than a minute, plates were incubated at 37C for 5 hrs. One uL of detector mix (LiveBLAzerTM, Invitrogen) was added, the plates incubated at room temperature for 2.5 hrs, and fluorescence intensity at 460 and 530 nm emission was measured at 405 nm excitation by an Envision (Perkin Elmer) or Safire II (Tecan). Data were normalized by GeneData to the controls for AC90 stimulation (300 pM IL-6) and to AC90 inhibition (125 nM Jak inhibitor, 40 pM IL-6 in AM).
On the % scale 0 is the no-effect control and ±100 the full control effect.

SMILES	activity, negative = inhibition
O=S(=O)(c1ccccc1)N1CCC2(CCCN(c3ccccn3)C2)CC1	-6.34% (inactive)
O=C(c1cccc(F)c1)N1CCC2(CCN(Cc3nccs3)CC2)CC1	-0.835% (inactive)
COc1ccc(NC(=O)N2CC[C@@]3(CCCN(C(=O)c4cc(C(F)(F)F)cc(C(F)(F)F)c4)C3)C2)cc1	-6.2% (inactive)
COc1cccc(-c2cc(NCc3ccccc3)ncn2)c1	-5.77% (inactive)
O=c1c(-c2cc(F)cc(F)c2)nc2cnc(Oc3ccccc3)nc2n1C[C@H]1CCCO1	-1.6% (inactive)
COc1ccccc1-c1cc(N(C)Cc2ccco2)ncn1	5.75% (inactive)
O=C(Nc1cccc(F)c1)N1CCCC2(CCN(C(=O)c3ccco3)CC2)C1	0.264% (inactive)
COc1ccccc1CNc1ncncc1-c1ccccc1CN(C)C	6.72% (inactive)
COc1ccc(-n2c(=O)c(CCc3ccccc3)nc3cncnc32)cc1	-3.17% (inactive)
C/C=C\C(=O)N(CC)c1ccccc1C	4.14% [at 17.2 µM] (inactive)
Cc1noc(C)c1C(=O)N1CCC2(CCN(Cc3nccs3)CC2)CC1	11.5% (inactive)
COc1cccc(Nc2ncc3nc(C)c(=O)n(C[C@H]4CCCO4)c3n2)c1	-10.3% (inactive)
COc1ccccc1CNc1nc(-c2cccnc2)nc2ccccc12	-25.3% (inactive)
Cc1c(CC(C)(C)C(=O)O)n(Cc2ccc(Cl)cc2)c2ccc(F)cc12	-0.406% [at 38 µM] (inactive)
CN(C)CCOC(c1ccccc1)c1ccccc1 (tested in a mixture with another compound)	7.8% [at 17.2 µM] (inactive) and 0.334% [at 17.2 µM] (inactive)
COc1cccc(Cn2c(=O)c(-c3cccc(F)c3)nc3cncnc32)c1	-7.22% (inactive)
Cc1cnc(CNc2ncnc3ccc(-c4ccc(C(=O)N(C)C)cc4)cc23)cn1	-5.52% (inactive)
COc1cccc(Cn2c(=O)c(-c3cc(F)cc(F)c3)nc3cncnc32)c1	-1.76% (inactive)

SMILES	activity, negative = inhibition
N#Cc1cccc(-c2nc3cnc(Nc4ccccc4)nc3n(C[C@H]3CCCO3)c2=O)c1	-7.94% (inactive)
CN(C)c1ncnc2ccc(-c3cccc(C#N)c3)cc12	21.1% (inactive)
COc1ccc(Oc2ncc3ncc(=O)n(Cc4cccc(OC)c4)c3n2)cc1	-3% (inactive)
NC(=NCc1ccc(Cl)c(Cl)c1)NC(=O)c1nc(Cl)c(N)nc1N	5.12% [at 38 µM] (inactive)
CNc1ncnc2ccc(-c3ccccc3OC)cc12	-15.7% (inactive)
O=c1c(-c2ccc(F)c(F)c2)nc2cncnc2n1Cc1ccccc1	3.53% (inactive)
c1cncc(-c2nc(NCc3cccs3)c3ccccc3n2)c1	1.18% (inactive)
O=C(Nc1ccccc1)N1CCC2(CC1)CCN(C(=O)c1cccc(F)c1)CC2	-12.9% (inactive)
FC(F)(F)c1ccccc1-c1cncnc1NCc1cccnc1	-1.05% (inactive)
CC(C)CN1CCCC2(CCN(S(=O)(=O)c3ccccc3)CC2)C1	0.203% (inactive)
N#Cc1cccc(-c2nc(NCc3ccccc3)c3ccccc3n2)c1	-8.06% (inactive)
COc1ccc(C(=O)N2CCC3(CCCN(Cc4ccccc4)C3)CC2)cc1	-10.9% (inactive)
COc1cccc(-c2ccc3ncnc(NCCN4CCOCC4)c3c2)c1	-15.6% (inactive)
FC(F)(F)c1ccccc1-c1cncnc1NCc1cccs1	-1.4% (inactive)
CN(C)c1cc(-c2cccc(NS(C)(=O)=O)c2)ncn1	1.39% (inactive)
CN(C)c1ncc2nc(-c3cccs3)c(=O)n(C)c2n1	23.5% (inactive)
CC(C)CN1CCC2(CC1)CCN(C(=O)c1ccncc1)CC2	-5.7% (inactive)
O=C(c1cccc(F)c1)N1CCC2(CC1)CCN(c1ccncc1)CC2	24% (inactive)

Same assay, conditions: ME-180 SIE beta-lactamase reporter, IL-6 stimulated, 5 h; at 17.2 µM (top of the series)

SMILES	activity, negative = inhibition
CC(C)COC[C@H](CN(Cc1ccccc1)c1ccccc1)N1CCCC1	-1.52% (inactive)
COc1cc(=O)n(C)c2c(OC[C@@H](O)C(C)(C)O)cccc12	-4.39% (inactive)

Same assay, conditions: ME-180 (cervical carcinoma) SIE beta-lactamase reporter, IL-6 stimulated, 5 h; at 38 µM (top of the series)

SMILES	activity, negative = inhibition
CC(C)COC[C@H](CN(Cc1ccccc1)c1ccccc1)N1CCCC1	-10.2% (inactive)
COc1cc(=O)n(C)c2c(OC[C@@H](O)C(C)(C)O)cccc12	1.34% (inactive)
